In PubChem BioAssay (EPA / NIEHS):
Several values for one entry are separate records, joined by “and”; a condition that tells them apart may be missing. Equal entries are not always repeated. More than one record can exist for a structure, and the calls need not agree. Activity calls are given as the source filed them. Rule for the calls: active = hit-call score of the fitted dose curve at least 0.9, where 1 is the maximum; inactive = score below 0.9.

Key:
[1] = read-out: Monocyte Chemoattractant Protein-1 (MCP1), CCL2 (gene 6347); test: BSK_LPS_MCP1: BioMAP Diversity Plus: LPS Assay for Monocyte Chemoattractant Protein-1 (MCP1) Biomarker Activity (AID 2283081); conditions: primary human HUVEC with PBMC; actives raise or lower the signal;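 for AC50: secreted MCP-1 protein quantified by ELISA in culture supernatant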
In short: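 Values derive from bidirectional fitting against DMSO of ELISA-measured MCP-1 in a human primary endothelial and mononuclear cell co-culture, 24 h after chemical addition under LPS activation.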

[2] = BSK_LPS_PGE2: BioMAP Diversity Plus: LPS Assay for Prostaglandin E2 (PGE2) Biomarker Activity (AID 2283082); conditions: primary human HUVEC with PBMC; actives raise or lower the signal;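 for AC50: secreted prostaglandin E2 measured by ELISA in LPS-stimulated co-culture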
In short: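 Endpoint derived from bidirectional curve fitting versus DMSO of ELISA-measured PGE2 in LPS-stimulated human primary vascular co-culture (HUVEC with PBMC) harvested at 24 h.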

[3] = read-out: Macrophage colony-stimulating factor (MCSF), CSF1 (gene 1435); test: BSK_LPS_MCSF: BioMAP Diversity Plus: LPS Assay for Macrophage colony-stimulating factor (MCSF) Biomarker Activity (AID 2283083); conditions: primary human HUVEC with PBMC; actives raise or lower the signal
In short: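 Bidirectional fit versus DMSO of ELISA-measured M-CSF in co-cultured human umbilical vein endothelial cells and PBMC, sampled 24 h after dosing.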

[4] = read-out: Tissue Factor, F3 (gene 2152); test: BSK_LPS_TissueFactor: BioMAP Diversity Plus: LPS Assay for Tissue Factor Biomarker Activity (AID 2283084); conditions: primary human HUVEC with PBMC; actives raise or lower the signal
In short: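 Read-out: CD142 ELISA, 24 h. System: LPS-driven human endothelial/PBMC co-culture. Analysis: up- or down-signal fitted against DMSO.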

[5] = read-out: Tumor necrosis factor (Homo sapiens) (UniProt P01375); test: BSK_LPS_TNFa: BioMAP Diversity Plus: LPS Assay for Tumour Necrosis Factor alpha (TNFa) Biomarker Activity (AID 2283085); conditions: primary human HUVEC with PBMC; actives raise or lower the signal
In short: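 Primary human vascular co-culture of HUVEC and PBMC; TNFa ELISA 24 h after treatment, analysed as increase or decrease relative to DMSO control.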

[6] = read-out: Vascular cell adhesion molecule 1 (VCAM1), VCAM1 (gene 7412); test: BSK_LPS_VCAM1: BioMAP Diversity Plus: LPS Assay for Vascular cell adhesion molecule 1 (VCAM1) Biomarker Activity (AID 2283086); conditions: primary human HUVEC with PBMC; actives raise or lower the signal
In short: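 Primary human vascular co-culture (umbilical vein endothelium plus PBMC) stimulated with LPS received chemical; 24 h later VCAM-1 was read by ELISA. Overt cytotoxicity was assessed by sulforhodamine B staining of parallel cultures at the same time point.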

CD38, CD38 (gene 952) = test: BSK_SAg_CD38: BioMAP Diversity Plus: SAg Assay for CD38 Biomarker Activity (AID 2283087); conditions: primary human HUVEC with PBMC; actives raise or lower the signal
In short: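 Fluorescence ELISA of cell-surface CD38 served as the read-out, with either increase or decrease fitted against DMSO controls. Cells were a human umbilical vein endothelium plus PBMC co-culture under SEB/TSST-1 stimulation, measured 24 h after dosing.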

CD40, CD40 (gene 958) = test: BSK_SAg_CD40: BioMAP Diversity Plus: SAg Assay for CD40 Biomarker Activity (AID 2283088); conditions: primary human HUVEC with PBMC; actives raise or lower the signal
In short: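 Endpoint derived by fitting increases or decreases versus DMSO controls. CD40 is detected by fluorescence ELISA in a human vascular co-culture of endothelium and PBMC at 24 h.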

CD69, CD69 (gene 969) = test: BSK_SAg_CD69: BioMAP Diversity Plus: SAg Assay for CD69 Biomarker Activity (AID 2283089); conditions: primary human HUVEC with PBMC; actives raise or lower the signal;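 for AC50: cell surface CD69 protein quantified by ELISA with fluorescence detection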
In short: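 Values derive from bidirectional fitting relative to DMSO vehicle. Cells: umbilical vein endothelium plus peripheral blood mononuclear cells, treated 24 h before fluorescent ELISA for CD69.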

[7] = read-out: Monocyte Chemoattractant Protein-1 (MCP1), CCL2 (gene 6347); test: BSK_SAg_MCP1: BioMAP Diversity Plus: SAg Assay for Monocyte Chemoattractant Protein-1 (MCP1) Biomarker Activity (AID 2283090); conditions: primary human HUVEC with PBMC; actives raise or lower the signal
In short: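 MCP-1 levels in the endothelial–PBMC SAg co-culture were quantified by ELISA at 24 h post-dosing; both increases and decreases versus DMSO scored. Cytotoxicity monitored by SRB total protein in parallel cultures.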

[8] = read-out: E-selectin (Homo sapiens) (UniProt P16581); test: BSK_SAg_Eselectin: BioMAP Diversity Plus: SAg Assay for Eselectin Biomarker Activity (AID 2283091); conditions: primary human HUVEC with PBMC; actives raise or lower the signal
In short: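 Endpoint values derive from bidirectional fitting relative to DMSO, using ELISA-measured E-selectin in a human vascular co-culture (umbilical vein endothelium plus PBMC) sampled 24 h after dosing.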

[9] = read-out: Monokine induced gamma interferon (MIG), CXCL9 (gene 4283); test: BSK_SAg_MIG: BioMAP Diversity Plus: SAg Assay for Monokine induced gamma interferon (MIG) Biomarker Activity (AID 2283092); conditions: primary human HUVEC with PBMC; actives raise or lower the signal
In short: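 Values reflect bidirectional fitting of ELISA-measured MIG against DMSO vehicle, taken 24 h after dosing of a co-culture of human umbilical vein endothelial cells and peripheral blood mononuclear cells.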

[10] = BSK_SAg_PBMCCytotoxicity: PBMC Cytotoxicity Assessment in the BioMAP Diversity Plus: SAg Assay (AID 2283093); conditions: primary human HUVEC with PBMC;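 note: PBMC viability measured as Alamar Blue reduction fluorescence at 546/580 nm; fitted both ways against DMSO so a hit may be loss or gain of signal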;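 for AC50: PBMC superantigen activated with SEB plus TSST-1 one hour after compound addition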
In short: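 Human umbilical vein endothelial cells co-cultured with PBMC; PBMC (75,000/well) pre-treated with compound 1 h, then activated with SEB and TSST-1 (20 ng/mL final each) for 90 h. Alamar Blue added 6 h, fluorescence 546/580 nm; bidirectional fit versus DMSO.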

[11] = read-out: Interleukin-8 (IL8), CXCL8 (gene 3576); test: BSK_SAg_IL8: BioMAP Diversity Plus: SAg Assay for Interleukin-8 (IL8) Biomarker Activity (AID 2283094); conditions: primary human HUVEC with PBMC; actives raise or lower the signal
In short: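 In this co-culture of human umbilical vein endothelium with peripheral blood mononuclear cells, IL-8 is assayed by ELISA at 24 h. DMSO serves as baseline for bidirectional curve fitting.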

[12] = BSK_SAg_Proliferation: Cell Proliferation Assessment in the BioMAP Diversity Plus: SAg Assay (AID 2283095); conditions: primary human HUVEC with PBMC;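 note: relative cell number as total protein by SRB absorbance in sub-confluent culture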
In short: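 Readout is SRB-stained protein (560 nm) in a primary human HUVEC and PBMC co-culture; sub-confluent cultures are read at 96 h. Activity is fitted bidirectionally using DMSO as baseline.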

[13] = BSK_SAg_SRB: Viability Assessment in the BioMAP Diversity Plus: SAg Assay (AID 2283096); conditions: primary human HUVEC with PBMC;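 note: cells read one day after compound addition; hits may be either gain or loss of signal compared with DMSO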
In short: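 Endothelial/PBMC primary human co-culture; compound 24 h; fix 10% TCA, stain 0.1% SRB, A560; protein content as cytotoxicity proxy; bidirectional curve fit, DMSO = baseline.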

Measured: AC50

Chain of E-selectin (Homo sapiens) (P16581 whole entry, looked up): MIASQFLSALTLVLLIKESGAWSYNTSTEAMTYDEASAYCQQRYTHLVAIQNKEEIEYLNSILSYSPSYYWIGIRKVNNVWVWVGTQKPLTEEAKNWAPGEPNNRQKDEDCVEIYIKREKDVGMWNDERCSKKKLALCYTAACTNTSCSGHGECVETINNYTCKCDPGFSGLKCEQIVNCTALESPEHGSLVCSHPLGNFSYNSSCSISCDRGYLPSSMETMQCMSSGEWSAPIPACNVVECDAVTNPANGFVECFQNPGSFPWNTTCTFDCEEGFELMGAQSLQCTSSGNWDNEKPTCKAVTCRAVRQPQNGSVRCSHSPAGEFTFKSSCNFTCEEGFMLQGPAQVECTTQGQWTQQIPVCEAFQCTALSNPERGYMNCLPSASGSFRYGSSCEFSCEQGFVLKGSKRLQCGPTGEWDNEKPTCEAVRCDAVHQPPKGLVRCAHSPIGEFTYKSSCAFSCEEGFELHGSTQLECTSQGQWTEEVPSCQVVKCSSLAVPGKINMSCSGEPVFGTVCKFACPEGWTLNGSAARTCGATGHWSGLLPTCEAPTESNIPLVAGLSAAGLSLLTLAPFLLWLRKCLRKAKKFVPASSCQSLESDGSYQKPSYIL
Chain of Tumor necrosis factor (Homo sapiens) (P01375 whole entry, looked up): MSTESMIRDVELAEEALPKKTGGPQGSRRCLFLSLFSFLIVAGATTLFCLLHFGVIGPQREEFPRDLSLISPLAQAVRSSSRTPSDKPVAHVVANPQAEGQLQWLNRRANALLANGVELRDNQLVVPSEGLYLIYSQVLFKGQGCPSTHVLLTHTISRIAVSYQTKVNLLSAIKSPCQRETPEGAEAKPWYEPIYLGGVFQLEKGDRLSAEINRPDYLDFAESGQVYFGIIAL

C[C@@H]1C[C@H]2[C@@H]3CCC4=CC(=O)C=C[C@]4(C)[C@@]3(F)[C@@H](O)C[C@]2(C)[C@@]1(O)C(=O)COP(=O)(O)O
inactive: [1] | [2] | [3] | [4] | [6] | CD38, CD38 (gene 952) | CD40, CD40 (gene 958) | CD69, CD69 (gene 969) | [7] | [9] | [10] | [11] | [12] | [13]
active: [2] 9.37 µM and 3.63 µM | [5] 4.47 µM and 3.6 µM and 5.06 µM | CD40, CD40 (gene 958) 2.65 µM | [8] 2.96 µM and 1.73 µM and 1.25 µM | [11] 6.07 µM

CCOC(=O)CC(O)(CC(=O)OCC)C(=O)OCC
not listed: CD38, CD38 (gene 952)
inactive: all other assays above

CC(C)(C)c1cc(C(C)(C)C)c(O)c(C(C)(C)C)c1
active: [4] 20 µM
not listed: [10]
inactive: all other assays above

CC(C)(C)c1ccc(O)c(C(C)(C)C)c1
active: [1] 26.7 µM | [2] 16.9 µM | [3] 13.4 µM | [4] 20 µM | [5] 13.2 µM | [6] 19.4 µM | CD38, CD38 (gene 952) 14.5 µM | CD40, CD40 (gene 958) 20 µM | CD69, CD69 (gene 969) 24.8 µM | [7] 23.6 µM | [8] 11.9 µM | [9] 28.7 µM | [10] 12.9 µM | [11] 20 µM | [12] 10.8 µM | [13] 16.6 µM

CCCCC(CC)COC(=O)CCCCC(=O)OCC(CC)CCCC (stereo unspecified)
active: [5] 3.97 µM
inactive: all other assays above

CN1CCN(c2ccccc2/C=C2\SCCN(c3ccc(Cl)c(Cl)c3)C2=O)CC1
active: [1] 12.1 µM | [5] 20 µM | [6] 13 µM | CD40, CD40 (gene 958) 20 µM | CD69, CD69 (gene 969) 20 µM | [7] 23 µM | [10] 14.4 µM | [11] 20 µM | [12] 6.38 µM | [13] 5.22 µM
inactive: [2] | [3] | [4] | [8] | [9]
